# Inconclusive results are not listed. Calls of active or inactive are those of the source. Unless noted, calls come from the whole dose curve; as a rule, active = well fitted curve in the direction sought with a large enough effect; inconclusive = small, poorly fitted or top-dose-only effect, or another doubt; inactive = no such curve, though single readings can be large; an effect the other way counts as inactive or inconclusive.
# Tests used:
# [1] = qHTS profiling of the MIPE4 collection as inhibitors of Plasmodium falciparum (DD2) proliferation (AID 743345; call rule not given here); conditions: P. falciparum Dd2 in erythrocytes, SYBR Green DNA, 72 h
# In short: (§1)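 Erythrocytes infected with P. falciparum (0.3% parasitemia, 2.5% hematocrit) incubated with compounds 72 h at 37 C, 5% CO2. Lysis with saponin/Triton buffer containing SYBR Green I, overnight at room temperature in the dark; DNA fluorescence (485/535 nm) normalised to 0.29 uM artemisinin and DMSO.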
# [2] = qHTS profiling of the MIPE4 collection as inhibitors of Plasmodium falciparum (DD2) proliferation (Rep 2) (AID 743346; call rule not given here); conditions: P. falciparum Dd2 in erythrocytes, SYBR Green DNA, 72 h
# In short: as §1
# [3] = qHTS profiling of the MIPE4 collection as inhibitors of Plasmodium falciparum (HB3) proliferation (AID 743347; call rule not given here;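 note: plate controls were DMSO vehicle wells for no effect and artemisinin wells for full effect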); conditions: P. falciparum HB3 in erythrocytes, SYBR Green DNA, 72 h
# In short: as §1
# [4] = High-throughput drug toxicity screening in the BPDCN cell line Gen2.2 (AID 1224824; call rule not given here;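 note: cells exposed to compounds for 48 h before reading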); conditions: Gen2.2 BPDCN cells; at 45.8 µM (top of the series) unless noted
# In short: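 Gen2.2 cells, 500 per well in phenol red-free RPMI with 10% FBS, exposed to compounds 48 h at 37 C, 5% CO2; viability by CellTiter-Glo luminescence. Percent activity scaled to DMSO (100%) and 9.2 uM bortezomib final (0%).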
# [5] = High-throughput drug toxicity screening in the BPDCN cell line Cal-1 (AID 1224825; call rule not given here); conditions: Cal-1 BPDCN cell viability, qHTS; at 45.8 µM (top of the series) unless noted
# In short: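 Exponentially growing Cal-1 cells, 500 per well in phenol red-free RPMI with 10% FBS, were exposed to compounds for 48 h at 37 °C, 5% CO2. Viability was read by CellTiter-Glo luminescence and normalised to DMSO (100%) and 9.2 uM bortezomib (0%).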
# [6] = qHTS Screen of the MIPE 4.0 Collection Against Ewings Sarcoma (RDES) (AID 1259252); note: nearly all actives have a fitted effect of over 35% in size; note: potency is the fitted concentration of half-maximal effect
# In short: (§2)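 Here, cells in 5% FBS RPMI were exposed for two days (48 h) to compound dilutions added four hours after plating. ATP-based CellTiter-Glo luminescence measured viability, normalized to vehicle and no-cell blanks.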
# [7] = qHTS Screen of the MIPE 4.0 Collection Against Ewings Sarcoma (TC71) (AID 1259253); note: nearly all actives have a fitted effect of over 40% in size; note: potency is the fitted concentration of half-maximal effect
# In short: as §2
# [8] = qHTS Screen of the MIPE 4.0 Collection Against Ewings Sarcoma (EW8) (AID 1259255); note: nearly all actives have a fitted effect of over 35% in size; note: potency is the fitted concentration of half-maximal effect;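 for viability: 100% = DMSO-treated cells and 0% = medium-only wells without cells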
# In short: as §2
# [9] = qHTS Screen of the MIPE 4.0 Collection Against Ewings Sarcoma (TC32) (AID 1259256); note: nearly all actives have a fitted effect of over 45% in size; note: potency is the fitted concentration of half-maximal effect
# In short: as §2
# [10] = qHTS assay to identify small molecule inhibitors of chordoma cells - UCH-2 (AID 1259356); note: % is set by controls: 0 for no effect and ±100 for the full control effect
# [11] = qHTS profiling for inhibitors of Plasmodium falciparum (3D7) proliferation (AID 743322; call rule not given here;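 note: infected erythrocytes exposed to compound for 72 h before lysis; 100% = DMSO vehicle wells and 0% = 0.29 µM artemisinin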); conditions: P. falciparum 3D7 proliferation; at 28.7 µM (top of the series)
# In short: as §1
# [12] = qHTS profiling for inhibitors of Plasmodium falciparum (DD2) proliferation (AID 743323; call rule not given here); conditions: lower = more inhibition; at 28.7 µM (top of the series)
# In short: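 SYBR Green fluorescence (ex 485, em 535 nm) of lysed cultures gives parasite DNA content; wells normalized to artemisinin (0.29 uM) and DMSO controls. Infected red cells: 0.3% parasitemia, 2.5% hematocrit, 72 h, 37 C.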
# [13] = qHTS profiling of the MIPE4 collection as inhibitors of Plasmodium falciparum (3D7) proliferation (AID 743344; call rule not given here;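 note: scaled between DMSO vehicle wells and 0.29 µM artemisinin as full inhibition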); conditions: P. falciparum 3D7 in erythrocytes, SYBR Green DNA fluorescence, 72 h; at 28.5 µM (top of the series) unless noted
# In short: as §1
# [14] = Identifying Small Molecule Inhibitors of Pancreatic Cancer Stem Cells (SN12C, Adherent) (AID 1259358);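 note: potency is the fitted concentration of half-maximal effect; cell survival measured after 48 h of compound exposure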
# In short: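 Luminescent ATP readout (CellTiter-Glo) quantifies surviving cells after a 48 h drug incubation. Normalization uses DMSO wells as no inhibition and media-only wells as full inhibition; bortezomib served as positive control.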
# [15] = qHTS profiling for inhibitors of Plasmodium falciparum (HB3) proliferation (AID 743324); conditions: Plasmodium falciparum HB3 blood-stage proliferation; at 28.7 µM (top of the series);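 note: 100% = DMSO vehicle wells and 0% = artemisinin-treated control wells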
# In short: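 P. falciparum HB3 grown in erythrocytes (0.3% parasitemia, 2.5% hematocrit final) with compound for 72 h at 37 C, 5% CO2. Parasite DNA detected by SYBR Green after saponin/triton lysis overnight; normalized to 0.29 uM artemisinin and DMSO.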
# [16] = qHTS assay for measurement of the activity of small molecule inhibitors on Zika virus induced Caspase-3 activity in human astrocytoma cells (AID 1224859);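 note: plate controls were ZIKV-infected untreated cells for no effect and uninfected cells for full effect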
# In short: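 Human SNB-19 astrocytoma cells in RPMI 1640 with 10% FBS receive compound one hour ahead of Zika virus at 2 FFU/cell. After 6 h infection, caspase-3/7 activity is detected by Caspase-Glo luminescence.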
# [17] = Identifying Small Molecule Inhibitors of Pancreatic Cancer Stem Cells (A2780, Spheroid) (AID 1259357); conditions: Potency: A2780 spheroid viability;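 note: compound exposure lasted 48 h before the ATP luminescence read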; note: potency is the fitted concentration of half-maximal effect
# In short: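 Cytotoxicity read by CellTiter-Glo luminescence after 48 h compound exposure at 37C; percent activity scaled between DMSO-treated cells and cell-free wells. Spheroid formats used cells pre-formed 14 days in stem cell media on hydrogel.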
# [18] = qHTS assay to identify small molecule inhibitors of chordoma cells - UCH-1 (AID 1259355); note: % is set by controls: 0 for no effect and ±100 for the full control effect; nearly all actives have a fitted effect of over 55% in size
# In short: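 Luminescent ATP read-out (CellTiter-Glo, 30min at room temperature) measured viability of UCH-1 cells exposed for 48hr to test drugs at 15 concentrations, co-dosed with a five-agent combination of auranofin, camptothecin, doxorubicin, rubitecan and topotecan.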
# [19] = at 28.5 µM (top of the series) unless noted
smiles,measurement,setting,value
C[C@H]1C[C@@H]2[C@@H]([C@@H](O)C[C@@]3(C)[C@H]2CC[C@]3(O)C(=O)CO)[C@@]2(C)C=CC(=O)C=C12,"parasite growth remaining, % of DMSO control (lower = more inhibition)",[1]; at 9.64 µM (top of the series),93.1%
same,"parasite growth remaining, % of DMSO control (lower = more inhibition)",[1]; at 28.5 µM (top of the series),84.7%
same,"parasite growth, % of control (lower = inhibition)",[2]; at 9.64 µM (top of the series),62.6%
same,"parasite growth, % of control (lower = inhibition)",[2]; at 28.5 µM (top of the series),62.7%
same,"growth, % of control",[3]; at 9.64 µM (top of the series),93.3%
same,"growth, % of control",[3]; at 28.5 µM (top of the series),57.2%
same,"cell viability, % of control (lower = more cytotoxic)",[4],111%
same,viability (% of control),[5],53.2%
same,Potency,[6],inactive
same,Potency,[7],inactive
same,Potency,[8],inactive
same,Potency,[9],inactive
same,outcome,[10],inactive
CN1CCC(CNc2ccc3ncc(-c4cccc(OC(F)(F)F)c4)n3n2)CC1,remaining parasite growth % (stronger effect = lower value),[11],-1.19%
same,"activity, percent of control",[12],-0.747%
same,"parasite growth, % of DMSO control",[13],5.42%
same,"parasite growth remaining, % of DMSO control (lower = more inhibition)",[1]; [19],6.44%
same,"parasite growth, % of control (lower = inhibition)",[2]; [19],10.4%
same,"growth, % of control",[3]; [19],8.22%
same,"cell viability, % of control (lower = more cytotoxic)",[4],11.1%
same,viability (% of control),[5],7.35%
same,Potency,[6],16.6 µM (active)
same,Potency,[7],16.6 µM (active)
same,Potency,[8],10.5 µM (active)
same,Potency,[9],13.2 µM (active)
same,Potency,[14],20.9 µM (active)
C[C@]1(CO)CN(c2cc(C(=O)Nc3ccc4c(c3)-c3c(c(C(N)=O)nn3-c3ccc(F)cc3)CC4)c(Cl)cn2)C[C@@]1(C)CO,remaining parasite growth % (stronger effect = lower value),[11],50.5%
same,"activity, percent of control",[12],56.4%
same,"remaining proliferation (% of control), lower = more inhibition",[15],6.49%
same,"parasite growth, % of DMSO control",[13],11.4%
same,"parasite growth remaining, % of DMSO control (lower = more inhibition)",[1]; [19],17.1%
same,"parasite growth, % of control (lower = inhibition)",[2]; [19],38.3%
same,"growth, % of control",[3]; [19],9.48%
same,"cell viability, % of control (lower = more cytotoxic)",[4],27.2%
same,viability (% of control),[5],6.89%
same,Potency,[16],inactive
same,Potency,[6],14.8 µM (active)
same,Potency,[7],13.2 µM (active)
same,Potency,[8],16.6 µM (active)
same,Potency,[9],13.2 µM (active)
same,Potency,[17],inactive
same,Potency,[14],16.6 µM (active)
Cc1cn2cc(C(=O)N(C)CCO)cc(N[C@@H]3CCOc4cccc(C)c43)c2n1,"parasite growth, % of DMSO control",[13],33.4%
same,"growth, % of control",[3]; [19],47.6%
same,"cell viability, % of control (lower = more cytotoxic)",[4],152%
same,viability (% of control),[5],114%
same,Potency,[16],inactive
same,Potency,[6],inactive
same,Potency,[7],inactive
same,Potency,[8],inactive
same,Potency,[9],inactive
Cc1ccc(C(=O)Nc2ccc(CN3CCN(C)CC3)c(C(F)(F)F)c2)cc1C#Cc1cnc2cccnn12,remaining parasite growth % (stronger effect = lower value),[11],-1.18%
same,"activity, percent of control",[12],0.143%
same,"remaining proliferation (% of control), lower = more inhibition",[15],-1.05%
same,"parasite growth, % of DMSO control",[13],6.07%
same,"parasite growth remaining, % of DMSO control (lower = more inhibition)",[1]; [19],7.34%
same,"parasite growth, % of control (lower = inhibition)",[2]; [19],13%
same,"growth, % of control",[3]; [19],8.37%
same,"cell viability, % of control (lower = more cytotoxic)",[4],10.5%
same,viability (% of control),[5],3.63%
same,Potency,[6],5.26 µM (active)
same,Potency,[7],4.69 µM (active)
same,Potency,[8],5.9 µM (active)
same,Potency,[9],5.9 µM (active)
same,Potency,[17],14.8 µM (active)
same,Potency,[14],16.6 µM (active)
O=C(O)CO.[NH2-].[NH2-].[Pt+2],"parasite growth, % of DMSO control",[13],92.3%
same,"parasite growth remaining, % of DMSO control (lower = more inhibition)",[1]; [19],95.3%
same,"growth, % of control",[3]; [19],94.7%
same,"cell viability, % of control (lower = more cytotoxic)",[4],124%
same,viability (% of control),[5],100%
same,Potency,[16],inactive
same,Potency,[6],inactive
same,Potency,[7],inactive
same,Potency,[8],inactive
same,Potency,[9],inactive
same,Potency,[18],inactive
same,outcome,[10],inactive
CC[C@@]1(O)C(=O)OCc2c1cc1n(c2=O)Cc2cc3cc(O)ccc3nc2-1,"parasite growth, % of DMSO control",[13],13.5%
same,"parasite growth remaining, % of DMSO control (lower = more inhibition)",[1]; [19],12.6%
same,"parasite growth, % of control (lower = inhibition)",[2]; [19],16.8%
same,"growth, % of control",[3]; [19],5.75%
same,"cell viability, % of control (lower = more cytotoxic)",[4],4.43%
same,viability (% of control),[5],3.68%
same,Potency,[16],inactive
same,Potency,[6],0.0132 µM (active)
same,Potency,[7],0.0118 µM (active)
same,Potency,[8],0.0132 µM (active)
same,Potency,[9],0.0033 µM (active)
